These results are taken from PubChem BioAssay (Tox21).

The nature of assay [1]: Nuclear factor erythroid 2-related factor 2/antioxidant responsive element (Nrf2/ARE) small molecule agonists: qHTS cell viability counter screen in human keratinocytes (AID 1919968; active = well fitted cell-killing curve with a large enough effect in the repeat runs; note: nearly all actives have a fitted effect of over 55% in size). In outline: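 CellTiter-Fluor fluorescence, read 1 h after reagent, gave viability in the same wells as the ARE-luciferase assay. KeratinoSens cells (1,500/well) had 23 h compound exposure at 37 C/5% CO2 following 5 h plating.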

Assay [2] is described as follows: Nuclear factor erythroid 2-related factor 2/antioxidant responsive element (Nrf2/ARE) small molecule agonists: luciferase reporter gene qHTS assay in human keratinocytes (AID 1919969). Note: nearly all actives have a fitted effect of over 35% in size. Note: potency is the fitted concentration of half-maximal effect. In general terms: Reporter assays use an easily measured gene product as a stand-in for the process of interest.
Assay [3] in a line: G protein-coupled receptor (GPCR) small molecule agonists, calcium flux assay: HEK293 wild type cell line counter screen (AID 1920065). In outline: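 Calcium flux counter screen: compound added in agonist mode at 15 concentrations in triplicate to dye-loaded parental HEK293 cells. Fluorescence (480/540) read kinetically for 3 min; ATP served as positive control.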
(A change in cytosolic calcium serves as a functional read-out for many receptors and channels.)

Assay [4] in a line: p53 small molecule agonists, cell-based qHTS assay with human liver microsomes (AID 1963577). Put shortly:
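p53RE-bla cells, 4,000/well, compound added after 5 h, with human liver microsomes 0.5 mg/mL and NADPH 0.5 mg/mL final; 16 h at 37 C, then LiveBLAzer 2 h RT, fluorescence.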
In general terms: Quantitative high-throughput screening tests each substance at several concentrations.

Assay [5] is described as follows: p53 small molecule agonists, cell-based qHTS assay with rat liver microsomes (AID 1963578). Put shortly: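 p53RE-bla cells, 4,000/well, pre-incubated 5 h, then given compounds plus rat liver microsomes (0.5 mg/mL final) and NADPH (0.5 mg/mL final). Incubation 16 h at 37 C; beta-lactamase reporter read by LiveBLAzer fluorescence after 2 h at room temperature.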
Assay [6] in a line: p53 small molecule agonists, cell-based qHTS assay with human liver microsomes: qHTS cell viability counter screen (AID 1963579). Note: nearly all actives have a fitted effect of over 45% in size. In outline: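 p53RE-bla cells, 4,000/well, dosed 5 hours after plating, with human liver microsomes (0.5 mg/mL final) plus NADPH (0.5 mg/mL final), 16 hours at 37 C. Viability read as CellTiter-Glo luminescence after 30 min at room temperature.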
Assay [7] is described as follows: p53 small molecule agonists, cell-based qHTS assay with rat liver microsomes: qHTS cell viability counter screen (AID 1963580). Note: nearly all actives have a fitted effect of over 45% in size. In outline: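 Cytotoxicity counter screen: intracellular ATP read by CellTiter-Glo luminescence in the p53 reporter wells. HCT-116 p53RE-bla cells were treated for 16 h at 37 C alongside rat liver microsomes and NADPH, each 0.5 mg/mL final.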

Assay [8] is described as follows: p53 small molecule agonists, cell-based qHTS assay: qHTS cell viability counter screen (AID 1963581). Note: nearly all actives have a fitted effect of over 45% in size. Put shortly:
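Counter screen read by CellTiter-Glo luminescence (ATP content, 30 min at room temperature), run in the same wells as the beta-lactamase reporter read. HCT-116 p53RE-bla cells saw compounds for 16 h at 37 C.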

Assay [9] in a line: p53 small molecule agonists, cell-based qHTS assay (AID 1963582; active = well fitted activation curve with a large enough effect in the signal ratio in the repeat runs, not every such curve was filed as active; the % refers to the signal ratio). In outline: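 Read-out is beta-lactamase FRET fluorescence after 2 h at room temperature with LiveBLAzer B/G substrate. p53 response element-bla cells were treated 16 h at 37 C with compounds in DMSO, added 5 h after seeding.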
The target of assay [10] is 5-hydroxytryptamine receptor 2A (Homo sapiens) (UniProt P28223). The assay is described as follows: 5-hydroxytryptamine receptor 2A (HTR2A) small molecule antagonists, cell-based qHTS assay (AID 1963586). Note: nearly all actives have a fitted effect of over 45% in size. In outline: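 CHO cells stably expressing human HTR2A were plated for 18 h at 37 C, then loaded with calcium dye for 1 h. Compounds were preincubated 5 min at room temperature before DOI (4 nM solution) was added. Kinetic fluorescence was read for 3 min.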

For assay [11] the target is unchanged. Briefly: 5-hydroxytryptamine receptor 2A (HTR2A) small molecule agonists, cell-based qHTS assay (AID 1963587). Note: nearly all actives have a fitted effect of over 30% in size. Note: potency is the fitted concentration of half-maximal effect. Put shortly:
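Kinetic calcium-flux fluorescence (2 min, 1 sec intervals) after compound addition in agonist mode. HTR2A-CHO cells were cultured 18 h, then dye-loaded 1 h at 37 C.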

Assay [12] addresses Muscarinic acetylcholine receptor M1 (Homo sapiens) (UniProt P11229). The assay is described as follows: Cholinergic receptor muscarinic 1 (CHRM1) small molecule antagonists, cell-based qHTS assay (AID 1963588). Note: nearly all actives have a fitted effect of over 40% in size. Put shortly: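 Compounds were tested at 15 concentrations in three independent runs. Dye-loaded CHRM1-CHO cells were exposed 5 min at room temperature before stimulation by acetylcholine added at 50nM. Intracellular calcium was read kinetically on FDSS for 3 min.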

Assay [13] shares this target. The assay is described as follows: Cholinergic receptor muscarinic 1 (CHRM1) small molecule agonists, cell-based qHTS assay (AID 1963589). Note: nearly all actives have a fitted effect of over 35% in size. In outline:
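Agonist-mode calcium-flux screen: compounds at 15 concentrations, three independent runs, were pin-transferred onto dye-loaded human CHRM1-CHO cells. Fluorescence was then recorded kinetically every second over minutes.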

Assay [14] can be described thus: cAMP Responsive Elements (CRE) small molecule agonists, cell-based qHTS assay (AID 1963590). In outline:
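Agonist mode: compound added to CRE-bla HEK 293T cells (2,000/well, 18 h after plating) for 3 h at 37 C/5% CO2. Reporter activity detected via FRET beta-lactamase substrate, 2 h room-temperature loading.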

Assay [15] in a line: cAMP Responsive Elements (CRE) small molecule antagonists, cell-based qHTS assay (AID 1963591; active = well fitted inhibition curve with a large enough effect in the signal ratio in the repeat runs, not every such curve was filed as active; the % refers to the signal ratio). Put shortly:
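Antagonist mode: compounds are added alongside the adenylyl cyclase activator NKH477 (0.25 uM final) to CRE-bla HEK293T cells for 3 h. LiveBLAzer FRET substrate, 2 h at room temperature, reports bla expression.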

The target of assay [16] is Beta-2 adrenergic receptor (Homo sapiens) (UniProt P07550). The assay is described as follows: Adrenergic beta2 receptor (ADRB2) small molecule antagonists, cell-based qHTS assay (AID 1963592). Note: series mostly up to about 92 µM; nearly all actives have a fitted effect of over 50% in size. In outline:
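Assay format: CHO-ADRB2 cells, 18-20hr seeding at 37C/5% CO2, then compound plus 1nM isoproterenol agonist mix for 0.5hr RT. Homogeneous time-resolved fluorescence cAMP detection after 1hr, expressed as 665/615 nm ratio.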

Assay [17] has the same target. The assay is described as follows: Adrenergic beta2 receptor (ADRB2) small molecule agonists, cell-based qHTS assay (AID 1963593).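 Note: CHO cells stably overexpressing human ADRB2.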 In outline: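 CHO cells stably over-expressing ADRB2 were plated overnight at 37C, then dosed with compounds plus a stimulation mix containing 100uM IBMX and 25uM Ro-20-1724 for 0.5hr at room temperature. cAMP was measured by HTRF competition, 1hr.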

In assay [18] the target is D(2) dopamine receptor (Homo sapiens) (UniProt P14416). The assay is described as follows: Dopamine D2 receptor (DRD2) small molecule agonists, cell-based qHTS assay (AID 1963594). Note: nearly all actives have a fitted effect of over 35% in size. Put shortly:
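cAMP accumulation in DRD2-HEK293 cells measured by HTRF after 1 h detection; compounds added 10 min before NKH477 (200nM […]) forskolin-analogue stimulation, 30 min at room temperature, with Ro20-1724 present at 0.1 mM final.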

Assay [19] has the same target. The assay is described as follows: Dopamine D2 receptor (DRD2) small molecule antagonists, cell-based qHTS assay (AID 1963595; active = well fitted inhibition curve with a large enough effect in the signal ratio in the repeat runs, with a control signal flat; the % refers to the signal ratio). In outline: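 Cells were plated and grown for 24 h at 37 °C. Ro20-1724 (0.1 mM final) went in first, then compound for 10 min. NKH477 (200 nM) with quinpirole (12 nM) followed for 30 min at RT, then HTRF detection reagents for 1 h.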
Assay [20] addresses Gonadotropin-releasing hormone receptor (Homo sapiens) (UniProt P30968). The assay is described as follows: Human gonadotropin-releasing hormone receptor (GnRHR) small molecule agonists, calcium flux assay in GnRHR-HEK293 cells (AID 1920063). Note: nearly all actives have a fitted effect of over 35% in size. Put shortly: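 Agonist mode: compounds at 15 concentrations, in triplicate, went onto calcium dye-loaded GnRHR-HEK293 cells. Intracellular calcium was then followed as 480/540 nm fluorescence at 1 s intervals over 3 min.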

“And” between values parts separate entries of the source, which are not always exact repeats. Identical values can stand only once. Results filed as inconclusive are left out. The source holds several records for some structures; these can differ, active in one and inactive in another. The source made the active and inactive calls. Unless noted, calls come from the whole dose curve.

Sequence of D(2) dopamine receptor (Homo sapiens) (P14416 whole entry, looked up): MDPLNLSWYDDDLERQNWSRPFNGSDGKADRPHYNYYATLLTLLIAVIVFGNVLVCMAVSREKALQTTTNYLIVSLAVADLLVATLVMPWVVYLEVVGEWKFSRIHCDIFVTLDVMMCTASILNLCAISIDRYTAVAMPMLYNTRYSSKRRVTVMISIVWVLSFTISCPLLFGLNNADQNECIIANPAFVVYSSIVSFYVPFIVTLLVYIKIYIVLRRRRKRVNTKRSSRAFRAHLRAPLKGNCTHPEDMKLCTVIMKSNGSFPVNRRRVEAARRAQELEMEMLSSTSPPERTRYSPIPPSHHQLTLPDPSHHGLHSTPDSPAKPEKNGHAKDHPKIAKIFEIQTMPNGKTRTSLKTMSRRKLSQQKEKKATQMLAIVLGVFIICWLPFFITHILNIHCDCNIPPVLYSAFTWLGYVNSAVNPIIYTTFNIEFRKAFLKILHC
Sequence of Muscarinic acetylcholine receptor M1 (Homo sapiens) (P11229 whole entry, looked up): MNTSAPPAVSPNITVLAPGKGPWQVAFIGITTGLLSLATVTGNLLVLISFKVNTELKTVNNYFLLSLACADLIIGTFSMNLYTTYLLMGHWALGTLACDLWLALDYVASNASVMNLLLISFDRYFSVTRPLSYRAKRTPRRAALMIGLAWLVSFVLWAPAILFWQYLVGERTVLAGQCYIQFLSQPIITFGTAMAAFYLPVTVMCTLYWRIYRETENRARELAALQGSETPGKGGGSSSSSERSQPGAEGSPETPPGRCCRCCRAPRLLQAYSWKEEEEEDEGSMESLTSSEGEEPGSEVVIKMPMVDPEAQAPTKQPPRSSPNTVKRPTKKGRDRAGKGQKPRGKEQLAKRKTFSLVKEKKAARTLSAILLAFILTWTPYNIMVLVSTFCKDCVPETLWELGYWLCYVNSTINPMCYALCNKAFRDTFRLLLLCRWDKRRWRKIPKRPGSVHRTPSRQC
Sequence of Beta-2 adrenergic receptor (Homo sapiens) (P07550 whole entry, looked up): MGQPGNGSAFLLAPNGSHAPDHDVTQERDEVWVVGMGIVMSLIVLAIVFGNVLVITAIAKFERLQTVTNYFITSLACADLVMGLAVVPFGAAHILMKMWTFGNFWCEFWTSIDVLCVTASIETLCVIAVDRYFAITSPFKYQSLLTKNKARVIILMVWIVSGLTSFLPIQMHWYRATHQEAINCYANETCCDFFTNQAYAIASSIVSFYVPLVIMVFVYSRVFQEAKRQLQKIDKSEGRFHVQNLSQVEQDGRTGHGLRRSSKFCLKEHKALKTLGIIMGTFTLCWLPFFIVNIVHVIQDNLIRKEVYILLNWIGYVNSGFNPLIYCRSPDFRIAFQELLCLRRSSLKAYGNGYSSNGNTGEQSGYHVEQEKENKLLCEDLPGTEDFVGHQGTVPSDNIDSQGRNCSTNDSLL
Sequence of 5-hydroxytryptamine receptor 2A (Homo sapiens) (P28223 whole entry, looked up): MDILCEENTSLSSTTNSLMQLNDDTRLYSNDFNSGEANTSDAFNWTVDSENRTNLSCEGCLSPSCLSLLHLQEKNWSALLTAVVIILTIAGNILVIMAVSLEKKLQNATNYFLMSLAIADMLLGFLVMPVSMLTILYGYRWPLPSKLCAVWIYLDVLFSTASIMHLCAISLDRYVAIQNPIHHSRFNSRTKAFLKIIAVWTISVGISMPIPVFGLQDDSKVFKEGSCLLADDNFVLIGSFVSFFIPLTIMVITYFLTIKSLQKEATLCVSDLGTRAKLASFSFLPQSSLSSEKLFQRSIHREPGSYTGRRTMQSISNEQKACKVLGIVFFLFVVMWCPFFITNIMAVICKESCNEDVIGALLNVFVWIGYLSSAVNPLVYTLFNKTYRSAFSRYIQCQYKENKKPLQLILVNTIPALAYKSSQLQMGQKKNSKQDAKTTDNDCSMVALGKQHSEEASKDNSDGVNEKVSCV
Sequence of Gonadotropin-releasing hormone receptor (Homo sapiens) (P30968 whole entry, looked up): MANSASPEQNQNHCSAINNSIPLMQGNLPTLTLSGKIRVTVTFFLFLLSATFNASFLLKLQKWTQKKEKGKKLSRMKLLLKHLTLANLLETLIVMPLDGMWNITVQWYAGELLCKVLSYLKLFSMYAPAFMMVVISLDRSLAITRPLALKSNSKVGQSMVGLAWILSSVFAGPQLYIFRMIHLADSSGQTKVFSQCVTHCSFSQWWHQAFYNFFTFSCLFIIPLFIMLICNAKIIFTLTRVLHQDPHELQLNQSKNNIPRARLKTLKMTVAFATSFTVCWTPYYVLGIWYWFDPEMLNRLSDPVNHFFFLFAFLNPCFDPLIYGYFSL

For `CCCCCC1C(=O)CCC1CC(=O)OC` (configuration not stated), the Potency result in assay [1], in [2], in assay [3], in [4], in assay [5] and in assay [6] was “inactive” each time. The Potency entry in [7], in assay [8], in assay [9], in [10], in [11] and in assay [12] was “inactive” throughout. Also, the Potency result in [13], in assay [14], in assay [15], in assay [16], in assay [17] and in assay [18] was “inactive” each time. Besides, the Potency entry in [19] was “inactive”.
For the compound `CC(C)c1ccc(C(C)C)cc1`, the Potency result in [1], in assay [2], in assay [3], in assay [4], in assay [5] and in [6] was “inactive” throughout. The Potency result in assay [7], in assay [8], in assay [9], in assay [10], in assay [11] and in assay [12] was “inactive” each time. Further, the Potency entry in assay [13], in assay [14], in assay [15], in assay [17], in assay [18] and in [19] was “inactive” each time.
With `NC(=O)OCC(COC(N)=O)c1ccccc1`, the Potency result in assay [1], in assay [2], in [3], in [4], in assay [5] and in [6] was “inactive” throughout. Further, the Potency entry in assay [7], in assay [8], in assay [9], in [10], in assay [11] and in assay [12] was “inactive” each time. Moreover, the Potency entry in assay [13], in [14], in assay [15], in assay [16], in assay [17] and in assay [18] was “inactive” in each case. Moreover, the Potency entry in assay [19] was “inactive”.
Take `CC1=CC2C3CC(C=C3C)C2C1` (configuration not stated): the Potency entry in [1], in assay [2], in assay [20], in assay [3], in [6] and in assay [7] was “inactive” throughout. Besides, the Potency result in assay [8], in assay [10], in [12], in assay [13], in assay [14] and in assay [15] was “inactive” throughout. Besides, the Potency result in assay [16], in assay [18] and in [19] was “inactive” in each case.
For `O=C(/C=C/C=C/c1ccc2c(c1)OCO2)N1CCCCC1`, the Potency entry in assay [1], in assay [3], in [4], in assay [5], in assay [6] and in assay [7] was “inactive” each time. Also, the Potency result in [8], in assay [9], in assay [12], in assay [13], in assay [14] and in assay [15] was “inactive” each time. Moreover, the Potency entry in assay [16], in assay [18] and in assay [19] was “inactive” each time. In addition, the Potency result in assay [2] is “inactive and 2.73 µM (active)”; in assay [11] it was 6.18 µM (active) and inactive.
In the case of `CCC(C)(O)CCCC(C)C` (configuration not stated), the Potency result in [1], in assay [2], in assay [3], in assay [4], in [5] and in [6] was “inactive” in each case. Further, the Potency entry in assay [7], in assay [8], in assay [9], in [10], in assay [11] and in [12] was “inactive” in each case. Moreover, the Potency entry in [13], in assay [14], in assay [15], in assay [16], in assay [17] and in assay [18] was “inactive” in each case. In assay [19], the Potency result is “inactive”.
